Test results as given in PubChem BioAssay (NCATS).
Records with an inconclusive call do not appear. Values without a mark were called inactive. Calls of active or inactive are those of the source. The call rests on the fitted dose curve; in most records, active means well fitted cell-killing curve with a large enough effect; inconclusive means small, poorly fitted or top-dose-only effect; inactive means no such curve, though single readings can be large or run the other way.

Assay: Quantitative High-Throughput drug screen in 47 multiple myeloma cell lines against the NCATS MIPE library collection: NCIH929_DSMZ cell viability assay (AID 1918978); further: nearly all actives have a fitted effect of over 35% in size
Conditions: NCI-H929 myeloma viability, CellTiter-Glo ATP, 48 h; series mostly up to 45.8 µM; viability, % of control: at the top concentration
Outline: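 MIPE 4.0 approved/investigational drugs; 500 cells/well; 48 h 37 °C humidified 5% CO2; CTG luminescence readout; DMSO = 100%, media = 0% viability.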
Potency means the concentration at half of the fitted maximal effect.

Row | Compound | viability, % of control | Potency
1 | CC[C@H]1OC(=O)[C@H](C)[C@@H](O[C@H]2C[C@@](C)(OC)[C@@H](O)[C@H](C)O2)[C@H](C)[C@@H](O[C@@H]2O[C@H](C)C[C@H](N(C)C)[C@@H]2O)[C@](C)(OC)C[C@@H](C)C(=O)[C@H](C)[C@@H](O)[C@]1(C)O | 94.4% | –
2 | O=C(c1ccc(F)cc1)N1CCC[C@H](c2nc(-c3ccc(F)cc3)no2)C1 | 113% | –
3 | Cn1cc(C=CC(=O)c2cccc(F)c2)cc1C=CC(=O)NO | – | 20.9 µM (active)
4 | O=C1NC(O)CCN1[C@@H]1O[C@H](CO)[C@H](O)[C@H]1O (stereo not given in full) | 88.2% | –
5 | Nc1nc(N)c2nc(-c3cccc(O)c3)c(-c3cccc(O)c3)nc2n1 | – | 4.18 µM (active)
6 | N[C@H]1CN(c2c(F)cc3c(=O)c(C(=O)O)cn(C4C[C@@H]4F)c3c2Cl)CC12CC2 (stereo not given in full) | 92.2% | –
7 | C=C(C)[C@@H]1CC[C@]2(C(=O)O)CC[C@]3(C)[C@H](CC[C@@H]4[C@@]5(C)CC[C@H](O)C(C)(C)[C@@H]5CC[C@]43C)[C@@H]12 | 102% | –
8 | C[C@H](O)[C@@H]1C(=O)N2C(C(=O)O)=C(S[C@@H]3CN[C@H](CNS(N)(=O)=O)C3)[C@@H](C)[C@@H]12 | 115% | –
9 | CC[C@H]1OC(=O)[C@H](C)[C@@H](O[C@H]2C[C@@](C)(OC)[C@@H](O)[C@H](C)O2)[C@H](C)[C@@H](O[C@@H]2O[C@@H](C)C[C@H](N(C)C)[C@@H]2O)[C@](C)(O)C[C@@H](C)C(=O)[C@H](C)[C@@H](O)[C@]1(C)O | 96.5% | –
10 | COC1=C(OC)C(=O)C(CC=C(C)CCC=C(C)CCC=C(C)CCC=C(C)CCC=C(C)CCC=C(C)CCC=C(C)CCC=C(C)CCC=C(C)CCC=C(C)C)=C(C)C1=O | 111% | –
